Data from PubChem BioAssay AID1159580 (chemical genetic matrix, 2015).
Screen size: about 5,500 compounds; about 2,000 (36%) were called active. About 18% were inconclusive and are not listed. No stated cut-off is given here; in the data, active means normalized growth mostly below about 0.91 (no sharp cut-off); inconclusive means no clear call, values can overlap the other calls; inactive means mostly above about 0.92. This is one part of the list.

Test: chemical genetic growth profiling, strain panel (AID 1159580);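 further: tested at 20 µM; growth read once vehicle control cultures reached saturation at 30 °C; 1 = growth at the plate median or of vehicle wells; lower values mean less growth of the strain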
Conditions: growth OD

Measured: normalized growth

NCC(O)CC(=O)O (centres undefined)
inactive: S. cerevisiae deletion strains, locus YKL009W, strain mrt4, active compounds read low 0.991 | S. cerevisiae deletion strains, locus YKL068W, active compounds read low 0.999 | S. cerevisiae deletion strains, locus YKL085W, strain MDH1 (second series), active compounds read low 1 | S. cerevisiae deletion strains, locus YKL085W, strain MDH1, active compounds read low 1 | S. cerevisiae deletion strains, locus YKL160W, strain elf1, active compounds read low 1.02 | S. cerevisiae deletion strains, locus YKL190W, strain CNB1, active compounds read low 1.02 | S. cerevisiae deletion strains, locus YKR001C, strain vps1, active compounds read low 1 | S. cerevisiae deletion strains, locus YKR026C, strain gcn3, active compounds read low 0.959 | S. cerevisiae deletion strains, locus YKR091W, strain srl3, active compounds read low 0.974 | S. cerevisiae deletion strains, locus YLL001W, strain dnm1, active compounds read low 0.987 | S. cerevisiae deletion strains, locus YLL026W, active compounds read low 0.996 | S. cerevisiae deletion strains, locus YLL041C, strain sdh2, active compounds read low 1 | S. cerevisiae deletion strains, locus YLR027C, strain aat2, active compounds read low 0.97 | S. cerevisiae deletion strains, locus YLR039C, strain RIC1, active compounds read low 1.04 | S. cerevisiae deletion strains, locus YLR058C, strain SHM2, active compounds read low 1.02 | S. cerevisiae deletion strains, locus YLR102C, strain apc9, active compounds read low 1 | S. cerevisiae deletion strains, locus YLR113W, strain HOG1, active compounds read low 0.976 | S. cerevisiae deletion strains, locus YLR221C, strain rsa3, active compounds read low 1.01 | S. cerevisiae deletion strains, locus YLR258W, strain gsy2, active compounds read low 1 | S. cerevisiae deletion strains, locus YLR262C, strain YPT6 (second series), active compounds read low 1 | S. cerevisiae deletion strains, locus YLR262C, strain YPT6, active compounds read low 1.03 | S. cerevisiae deletion strains, locus YLR268W, strain sec22, active compounds read low 0.998 | S. cerevisiae deletion strains, locus YLR320W, strain mms22, active compounds read low 1 | S. cerevisiae deletion strains, locus YLR330W, strain CHS5, active compounds read low 1.01 | S. cerevisiae deletion strains, locus YLR342W, strain FKS1 (second series), active compounds read low 1.02 | S. cerevisiae deletion strains, locus YLR342W, strain FKS1, active compounds read low 0.968 | S. cerevisiae deletion strains, locus YLR357W, strain rsc2, active compounds read low 0.972 | S. cerevisiae deletion strains, locus YLR370C, strain arc18, active compounds read low 0.973 | S. cerevisiae deletion strains, locus YLR371W, strain rom2, active compounds read low 1 | S. cerevisiae deletion strains, locus YLR384C, strain iki3, active compounds read low 0.979 | S. cerevisiae deletion strains, locus YLR418C, strain cdc73, active compounds read low 0.988 | S. cerevisiae deletion strains, locus YML016C, strain PPZ1, active compounds read low 1.01 | S. cerevisiae deletion strains, locus YML032C, strain rad52, active compounds read low 1.01 | S. cerevisiae deletion strains, locus YML120C, strain ndi1, active compounds read low 0.994 | S. cerevisiae deletion strains, locus YML124C, strain tub3, active compounds read low 1 | S. cerevisiae deletion strains, locus YMR058W, strain fet3, active compounds read low 0.972 | S. cerevisiae deletion strains, locus YMR078C, strain ctf18, active compounds read low 1 | S. cerevisiae deletion strains, locus YMR125W, strain sto1, active compounds read low 0.958 | S. cerevisiae deletion strains, locus YMR129W, active compounds read low 0.978 | S. cerevisiae deletion strains, locus YMR205C, strain PFK2, active compounds read low 0.965 | S. cerevisiae deletion strains, locus YMR223W, strain ubp8, active compounds read low 1 | S. cerevisiae deletion strains, locus YMR231W, strain pep5, active compounds read low 0.968 | S. cerevisiae deletion strains, locus YMR263W, strain SAP30, active compounds read low 1.01 | S. cerevisiae deletion strains, locus YMR307W, strain GAS1, active compounds read low 0.988 | S. cerevisiae deletion strains, locus YNL067W, strain RPL9B, active compounds read low 1.01 | S. cerevisiae deletion strains, locus YNL071W, strain lat1, active compounds read low 0.981 | S. cerevisiae deletion strains, locus YNL128W, strain TEP1, active compounds read low 1.02 | S. cerevisiae deletion strains, locus YNL183C, strain NPR1, active compounds read low 0.931 | S. cerevisiae deletion strains, locus YNL209W, strain ssb2, active compounds read low 0.985 | S. cerevisiae deletion strains, locus YNL233W, strain BNI4, active compounds read low 1.04 | S. cerevisiae deletion strains, locus YNL248C, strain rpa49, active compounds read low 1.02 | S. cerevisiae deletion strains, locus YNL250W, strain rad50, active compounds read low 0.99 | S. cerevisiae deletion strains, locus YNL271C, strain bni1, active compounds read low 0.992 | S. cerevisiae deletion strains, locus YNL298W, strain CLA4, active compounds read low 0.992 | S. cerevisiae deletion strains, locus YNL307C, strain MCK1, active compounds read low 1.01 | S. cerevisiae deletion strains, locus YNL322C, strain KRE1 (second series), active compounds read low 0.958 | S. cerevisiae deletion strains, locus YNL322C, strain KRE1, active compounds read low 1.02 | S. cerevisiae deletion strains, locus YNR049C, strain mso1, active compounds read low 0.983 | S. cerevisiae deletion strains, locus YNR052C, strain pop2, active compounds read low 1 | S. cerevisiae deletion strains, locus YOL006C, strain TOP1, active compounds read low 0.988 | S. cerevisiae deletion strains, locus YOL012C, strain htz1 0.788 | S. cerevisiae deletion strains, locus YOL147C, strain pex11, active compounds read low 1 | S. cerevisiae deletion strains, locus YOR001W, strain rrp6, active compounds read low 1.02 | S. cerevisiae deletion strains, locus YOR061W, strain CKA2, active compounds read low 1.01 | S. cerevisiae deletion strains, locus YOR069W, strain VPS5, active compounds read low 1.01 | S. cerevisiae deletion strains, locus YOR070C, strain gyp1, active compounds read low 0.991 | S. cerevisiae deletion strains, locus YOR080W, strain dia2, active compounds read low 0.979 | S. cerevisiae deletion strains, locus YOR083W, strain WHI5, active compounds read low 1.03 | S. cerevisiae deletion strains, locus YOR106W, strain vam3, active compounds read low 0.978 | S. cerevisiae deletion strains, locus YOR136W, strain idh2, active compounds read low 1 | S. cerevisiae deletion strains, locus YOR144C, strain elg1, active compounds read low 0.999 | S. cerevisiae deletion strains, locus YOR184W, strain ser1, active compounds read low 1 | S. cerevisiae deletion strains, locus YOR231W, strain MKK1, active compounds read low 1.02 | S. cerevisiae deletion strains, locus YOR265W, strain rbl2, active compounds read low 0.989 | S. cerevisiae deletion strains, locus YOR270C, strain vph1, active compounds read low 0.987 | S. cerevisiae deletion strains, locus YOR290C, strain snf2, active compounds read low 0.938 | S. cerevisiae deletion strains, locus YOR316C, strain cot1, active compounds read low 1.01 | S. cerevisiae deletion strains, locus YPL051W, strain arl3, active compounds read low 1.02 | S. cerevisiae deletion strains, locus YPL078C, strain atp4, active compounds read low 0.998 | S. cerevisiae deletion strains, locus YPL106C, strain sse1, active compounds read low 0.985 | S. cerevisiae deletion strains, locus YPL240C, strain hsp82, active compounds read low 1 | S. cerevisiae deletion strains, locus YPL241C, strain CIN2, active compounds read low 1.01 | S. cerevisiae deletion strains, locus YPL256C, strain CLN2, active compounds read low 1.01 | S. cerevisiae deletion strains, locus YPR119W, strain clb2, active compounds read low 0.996 | S. cerevisiae deletion strains, locus YPR141C, strain kar3, active compounds read low 0.994 | S. cerevisiae deletion strains, locus YPR163C, strain tif3, active compounds read low 0.993 | S. cerevisiae deletion strains, locus YPR167C, strain met16, active compounds read low 0.995 | S. cerevisiae deletion strains, strain wtn01, active compounds read low 0.99 | S. cerevisiae strains, strain wild type, active compounds read low 1.02
